From PubChem BioAssay
The source made the active and inactive calls. Unless noted, the rule behind the calls is not given here.

How the values were obtained:
[1] = test system: Wnt5a (protein binding on small-molecule microarray); assay: Wnt5a binders on small-molecule microarray, primary screen, biophysical, 635/667 nm fluorescence (AID 1142); conditions: 635 nm fluorescence, higher = more signal;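 note: fluorescence read at 667 nm with signal to noise per printed feature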
[2] = cell viability in Huh7 cells, primary screen, cytotoxicity control for HCV replication inhibitor project, CellTiter-Glo luminescence, basal, 48 h (AID 1143); conditions: Huh7 HCV replicon, higher = more signal, called active from +8 up or from −8 down;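 note: Huh7 hepatoma cells carrying a hepatitis C replication reporter with no stimulus; test concentration not given here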
[3] = P. aeruginosa biofilm formation inhibitors, primary screen, PAO1 strain, BacTiter-Glo luminescence, LB-PBS (AID 1144); conditions: 12 h, higher = more signal
[4] = CREB reporter modulators without forskolin, primary screen, cell-based, PC12, CRE-LacZ reporter, unstimulated (AID 1145); conditions: no forskolin, luminescence, 4.5 h, higher = more signal, called active from +8 up or from −8 down
[5] = CREB reporter modulators under forskolin, primary screen, cell-based, PC12, CRE-LacZ reporter, forskolin-stimulated (AID 1146); conditions: luminescence, 4.5 h, higher = more signal, called active from +8 up or from −8 down;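 note: PC12 cells with 6xCRE LacZ reporter stimulated by forskolin 10 µM; beta-galactosidase reporter signal reflecting CREB driven transcription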
[6] = target: Streptavidin (Streptomyces avidinii) (UniProt P22629); assay: streptavidin binders on small-molecule microarray, primary screen, artefact control for SMM compound annotation, biophysical, 635/667 nm fluorescence (AID 1147); conditions: streptavidin binding, higher = more signal;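 note: signal reflects streptavidin binding to arrayed compounds as a control protein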
[7] = small-molecule binders of probe aInhba, primary screen, biochemical, small-molecule microarray, 635/667 nm fluorescence (AID 1148); conditions: higher = more signal;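 note: score merges 667nm spot fluorescence with signal-to-noise for antibody binding to printed compounds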
Torsin-1A (Homo sapiens) [8] = target: Torsin-1A (Homo sapiens) (UniProt O14656); assay: torsin A binders from cell lysate, primary screen, small-molecule microarray, wild-type, 635/667 nm (AID 1149); conditions: COS7 hTOR1A-WT lysate, 635 nm fluorescence, higher = more signal
Torsin-1A (Homo sapiens) [9] = target: Torsin-1A (Homo sapiens) (UniProt O14656); assay: small-molecule binders of mutant TOR1A in lysate, primary screen, cell lysate, small-molecule microarray, COS7 lysate, 635/667 nm fluorescence (AID 1150); conditions: COS7 hTOR1A mutant lysate, 635 nm fluorescence, higher = more signal;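 note: score pools 667 nm emission and signal to noise measuring lysate protein binding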
[10] = test system: Sonic hedgehog protein (Shh); assay: small-molecule binders of Shh protein, primary screen, biochemical, small-molecule microarray, 635/667 nm fluorescence (AID 1151); conditions: small-molecule microarray binding, 635 nm fluorescence; higher = more signal;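 note: Shh protein binding to compounds spotted on small-molecule microarray slides; score combines spot fluorescence intensity with signal-to-noise across triplicate slides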
[11] = E. coli DRC41 culture turbidity changes, primary screen, E. coli filamentation inducer project, strain DRC41, OD650, 48 h (AID 1152);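 note: E. coli MC1000 strain DRC41 lacking acrAB efflux pump and sulA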; conditions: E. coli DRC41 (acrAB sulA), higher = more signal, called active from +8 up or from −8 down
[12] = small-molecule binders of probe aLefty1, primary screen, biochemical, small-molecule microarray, 635/667 nm fluorescence (AID 1153); conditions: higher = more signal;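 note: score merges spot fluorescence with signal-to-noise ratio from the scanned slide images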
[13] = PSAC antagonists in infected red cells, primary screen, cell-based, P. falciparum Indochina, OD700, 1 h (AID 1154); conditions: P. falciparum Indochina infected RBC osmotic lysis, higher = more signal, called active from +8 up or from −8 down
[14] = PSAC antagonists in infected red cells, primary screen, cell-based, P. falciparum Indochina, OD700, 2 h (AID 1155);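 note: lysis reports solute entry through the parasite surface anion channel PSAC; channel blockers reduce lysis of infected cells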; conditions: P. falciparum Indochina infected erythrocytes, osmotic lysis OD700; higher = more signal, called active from +8 up or from −8 down
[15] = osmotic lysis modulators in infected erythrocytes, primary screen, PSAC antagonist project, cell-based, P. falciparum Indochina, OD700, 3 h (AID 1156); conditions: higher = more signal, called active from +8 up or from −8 down
[16] = PSAC antagonists in infected red cells, primary screen, cell-based, P. falciparum Indochina, OD700, 18 h (AID 1157); conditions: P. falciparum Indochina infected erythrocytes, osmotic lysis OD700, 18 h; higher = more signal, called active from +8 up or from −8 down
[17] = modulators of S6 phosphorylation in cells, primary screen, cell-based, A549, cytoblot, luminescence, serum-stimulated (AID 1158); conditions: A549 phospho-S6 cytoblot, 5 h, higher = more signal;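 note: serum-stimulated A549 lung adenocarcinoma cells; signal is phosphorylated S6 detected by cytoblot immunostaining with HRP secondary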
[18] = target: NADPH oxidase 2 (Homo sapiens) (UniProt P04839); assay: NOX2-dependent H2O2 signal modulators, primary screen, NOX inhibitor project, cell-based, HEK293-NOX2, PMA-stimulated, Amplex Red fluorescence (AID 1159); conditions: 45 min, higher = more signal, called active from +8 up or from −8 down; note: test concentration not given here
[19] = target: NADPH oxidase 4 (Homo sapiens) (UniProt Q9NPH5); assay: NOX4-dependent H2O2 signal modulators, primary screen, NOX inhibitor project, cell-based, HEK293-NOX4, tetracycline-induced, Amplex Red fluorescence (AID 1160); conditions: 45 min, higher = more signal, called active from +8 up or from −8 down
[20] = target: NADPH oxidase 5 (Homo sapiens) (UniProt Q96PH1); assay: NOX5-dependent H2O2 signal modulators, primary screen, NOX inhibitor project, cell-based, HEK293-NOX5, Amplex Red fluorescence (AID 1161); conditions: HEK293-NOX5, ionomycin, 45 min, higher = more signal
Sequence of NADPH oxidase 5 (Homo sapiens) (Q96PH1 whole entry, looked up): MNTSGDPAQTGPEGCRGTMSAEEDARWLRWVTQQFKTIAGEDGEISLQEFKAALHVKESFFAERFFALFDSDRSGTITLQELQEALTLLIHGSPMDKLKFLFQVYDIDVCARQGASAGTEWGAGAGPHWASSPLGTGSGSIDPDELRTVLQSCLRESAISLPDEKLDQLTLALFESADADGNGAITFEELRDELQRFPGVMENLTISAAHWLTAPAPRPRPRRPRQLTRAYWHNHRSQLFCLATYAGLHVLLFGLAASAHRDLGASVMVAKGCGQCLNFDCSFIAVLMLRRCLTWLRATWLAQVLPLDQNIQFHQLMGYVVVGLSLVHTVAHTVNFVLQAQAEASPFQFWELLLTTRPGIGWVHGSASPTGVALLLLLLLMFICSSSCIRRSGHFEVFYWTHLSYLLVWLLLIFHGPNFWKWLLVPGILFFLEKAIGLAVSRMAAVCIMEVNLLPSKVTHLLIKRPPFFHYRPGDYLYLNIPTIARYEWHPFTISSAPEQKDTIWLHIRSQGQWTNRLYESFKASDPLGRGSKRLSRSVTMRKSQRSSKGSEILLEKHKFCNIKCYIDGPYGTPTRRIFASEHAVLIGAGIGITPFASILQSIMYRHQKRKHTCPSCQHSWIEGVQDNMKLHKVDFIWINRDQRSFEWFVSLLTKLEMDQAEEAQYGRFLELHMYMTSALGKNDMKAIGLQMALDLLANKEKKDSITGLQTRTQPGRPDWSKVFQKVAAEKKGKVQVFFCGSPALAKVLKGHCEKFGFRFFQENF

Sequence of NADPH oxidase 2 (Homo sapiens) (P04839 whole entry, looked up): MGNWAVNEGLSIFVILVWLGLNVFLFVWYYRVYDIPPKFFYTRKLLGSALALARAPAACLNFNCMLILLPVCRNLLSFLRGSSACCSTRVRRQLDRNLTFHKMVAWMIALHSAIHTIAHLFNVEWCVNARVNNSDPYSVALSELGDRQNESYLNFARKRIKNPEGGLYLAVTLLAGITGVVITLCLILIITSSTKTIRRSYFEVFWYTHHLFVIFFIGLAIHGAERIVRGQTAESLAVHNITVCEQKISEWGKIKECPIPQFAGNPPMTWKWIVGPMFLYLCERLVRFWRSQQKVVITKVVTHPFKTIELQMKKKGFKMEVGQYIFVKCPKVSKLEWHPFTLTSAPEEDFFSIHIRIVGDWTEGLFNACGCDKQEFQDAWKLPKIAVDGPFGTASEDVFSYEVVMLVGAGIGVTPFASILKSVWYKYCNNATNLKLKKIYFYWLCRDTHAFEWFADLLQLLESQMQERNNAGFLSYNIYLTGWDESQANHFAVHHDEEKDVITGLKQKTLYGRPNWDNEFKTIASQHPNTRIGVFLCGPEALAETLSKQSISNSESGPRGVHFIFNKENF
Sequence of Torsin-1A (Homo sapiens) (O14656 whole entry, looked up): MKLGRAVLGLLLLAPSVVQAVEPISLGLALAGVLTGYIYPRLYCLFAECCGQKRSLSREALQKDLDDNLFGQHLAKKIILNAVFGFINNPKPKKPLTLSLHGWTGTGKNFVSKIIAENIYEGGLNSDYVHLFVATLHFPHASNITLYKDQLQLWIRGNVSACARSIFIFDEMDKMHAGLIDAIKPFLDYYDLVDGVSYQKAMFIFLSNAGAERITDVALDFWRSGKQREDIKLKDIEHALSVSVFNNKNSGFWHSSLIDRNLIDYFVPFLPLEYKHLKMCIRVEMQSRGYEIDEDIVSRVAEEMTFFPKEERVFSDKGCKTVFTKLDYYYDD
Sequence of NADPH oxidase 4 (Homo sapiens) (Q9NPH5 whole entry, looked up): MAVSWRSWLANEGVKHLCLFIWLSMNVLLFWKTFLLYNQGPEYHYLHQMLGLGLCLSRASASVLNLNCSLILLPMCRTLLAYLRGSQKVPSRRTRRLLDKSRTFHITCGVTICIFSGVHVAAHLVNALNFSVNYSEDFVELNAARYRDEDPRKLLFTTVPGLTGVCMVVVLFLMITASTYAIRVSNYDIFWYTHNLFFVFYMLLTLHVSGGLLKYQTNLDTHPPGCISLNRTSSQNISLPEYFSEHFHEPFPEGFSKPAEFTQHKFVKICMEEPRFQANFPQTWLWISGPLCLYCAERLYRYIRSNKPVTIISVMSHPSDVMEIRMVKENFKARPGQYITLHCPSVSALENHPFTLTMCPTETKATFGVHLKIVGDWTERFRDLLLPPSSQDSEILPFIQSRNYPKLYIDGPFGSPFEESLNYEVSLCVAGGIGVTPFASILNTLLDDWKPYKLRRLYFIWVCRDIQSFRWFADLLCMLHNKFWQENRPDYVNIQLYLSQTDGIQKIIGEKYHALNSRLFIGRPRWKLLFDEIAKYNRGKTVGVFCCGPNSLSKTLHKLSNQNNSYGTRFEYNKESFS
Sequence of Streptavidin (Streptomyces avidinii) (P22629 whole entry, looked up): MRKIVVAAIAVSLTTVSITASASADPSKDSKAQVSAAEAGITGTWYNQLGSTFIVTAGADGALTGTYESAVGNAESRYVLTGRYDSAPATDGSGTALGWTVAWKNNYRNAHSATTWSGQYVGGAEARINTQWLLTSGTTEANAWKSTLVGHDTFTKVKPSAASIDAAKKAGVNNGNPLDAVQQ

SMILES	composite z-score [1]	z-score [2]	z-score [3]	z-score [4]	z-score [5]	composite z-score [6]	composite z-score [7]	composite z-score (Torsin-1A (Homo sapiens) [8])	composite z-score (Torsin-1A (Homo sapiens) [9])	composite z-score [10]	z-score [11]	composite z-score [12]	z-score [13]	z-score [14]	z-score [15]	z-score [16]	z-score [17]	z-score [18]	z-score [19]	z-score [20]
COc1ccc(C(O)C2C=CC3C(=O)N(C)C(=O)C3N2N(c2ccccc2)c2ccccc2)cc1 (stereo not given)	0.0865	0.522 (inactive)	0.219 (inactive)	0.629 (inactive)	0.517 (inactive)	1.35	0.105	0.153	0.368	-0.176	-1.3 (inactive)	0.363	2.07 (inactive)	1.14 (inactive)	0.509 (inactive)	0.974 (inactive)	-0.478	-0.685 (inactive)	-2.05 (inactive)	-0.77
CCCNC(=O)[C@@]1(Sc2ccc(C)cc2)CC(=O)N(Cc2ccccc2Cl)[C@@H]1c1ccc(CO)cc1I	-0.618	-1.23 (inactive)	0.0611 (inactive)	0.479 (inactive)	1.44 (inactive)	-0.255	0.216	-1.61	-1.42	-0.537	0.244 (inactive)	1.08	5.36 (inactive)	0.773 (inactive)	0.206 (inactive)	0.303 (inactive)	0.009	1.24 (inactive)	-1.41 (inactive)	1.87
C=CCOC(=O)[C@@H]1[C@H]2C(=O)O[C@H](c3ccccc3)[C@H](c3ccccc3)N2[C@H](c2ccc(OCCOC(=O)[C@H]3C[C@H]4C(=O)N5CCC[C@H]5C(=O)N4[C@H]3c3cccc(OCCO)c3)cc2)[C@@]12C(=O)Nc1ccc(I)cc12	0.473	0.0351 (inactive)	-0.699 (inactive)	0.545 (inactive)	-0.206 (inactive)	0.502	-0.0552	0.438	0.618	1.97	-0.565 (inactive)	-0.101	1.72 (inactive)	1.39 (inactive)	-0.341 (inactive)	0.84 (inactive)	-0.101	0.929 (inactive)	0.788 (inactive)	0.32
COc1cc(C(O)C2C=CC3C(=O)N(c4ccccc4)C(=O)C3N2Nc2ccccc2F)cc(OC)c1OC (stereo not given)	0.36	-1.73 (inactive)	0.0706 (inactive)	1.61 (inactive)	1.05 (inactive)	0.135	0.177	0.0422	0.8	0.429	-1.19 (inactive)	0.149	5.94 (inactive)	1.25 (inactive)	-0.276 (inactive)	0.462 (inactive)	-1.01	-1.67 (inactive)	-4.07 (inactive)	-3.16
CCOC(=O)c1cn(C[C@H](Cc2ccccc2)NC(=O)N[C@H](CO)CCc2oc(C(C)=O)c(C(=O)OC)c2C(=O)OC)nn1	0.0532	-2.84 (inactive)	0.279 (inactive)	1.4 (inactive)	-0.158 (inactive)	0.486	-0.0762	0.439	0.692	1.63	-0.427 (inactive)	0.143	1.14 (inactive)	-1.06 (inactive)	0.661 (inactive)	-0.473 (inactive)	0.0878	-3.04 (inactive)	-3.25 (inactive)	-1.9
C=CCC(OC(C)=O)[C@@H]1[C@@H](N(Cc2cc3ccccc3o2)C(=O)Cc2ccc(OC)cc2)c2cc(OCCCO)ccc2N1C(=O)c1ccc2ccccc2n1 (stereo not given in full)	-0.124	-1.03 (inactive)	0.267 (inactive)	4.52 (inactive)	-0.24 (inactive)	0.229	-0.0103	0.135	-0.136	0.0685	0.697 (inactive)	0.231	2.75 (inactive)	0.567 (inactive)	0.867 (inactive)	0.186 (inactive)	0.856	0.226 (inactive)	-1.14 (inactive)	1.52
O=C1O[C@@H](c2ccccc2)[C@@H](c2ccccc2)N2[C@@H](c3ccc(OCCO)cc3)[C@]3(C(=O)Nc4ccc(C#CCCO)cc43)[C@@H](C(=O)O)[C@H]12	0.529	-0.579 (inactive)	-0.155 (inactive)	-0.761 (inactive)	-0.0408 (inactive)	1.84	1.34	0.892	0.203	0.688	0.624 (inactive)	1.31	1.93 (inactive)	-0.0017 (inactive)	0.88 (inactive)	-0.097 (inactive)	-0.197	2.08 (inactive)	0.716 (inactive)	1.1
O=C1O[C@H](Cc2ccccc2)[C@@H]2[C@H]3C=CCCC=C3CN2[C@H]1Cc1ccc(O)cc1	-0.311	-0.0514 (inactive)	-0.818 (inactive)	-0.0546 (inactive)	1.11 (inactive)	-0.0955	0.214	-0.2	-0.632	-0.282	0.676 (inactive)	0.0811	3.72 (inactive)	0.0962 (inactive)	0.0059 (inactive)	0.157 (inactive)	-0.253	-2.69 (inactive)	-1.58 (inactive)	-1.3
